NS1 inh – qHTS Assay for Inhibitors of Influenza NS1 Protein Function; actives 0.4% (n = 270,000); Potency, µM (highest dose often 46.1 µM); note: actives are rising curves; nearly all actives have a fitted effect of over 50% in size
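S. cerevisiae expressing influenza A NS1, grown in glucose, washed, then diluted 1:100 into pH 6.0 -URA galactose medium with 23 nl compound. Growth recovery read as OD600; NS1-free strain serves as control.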
SARS PLP yeast – qHTS of Yeast-based Assay for SARS-CoV PLP; actives 0.19% (n = 330,000); S. cerevisiae expressing SARS-CoV PLpro, growth rescue; Potency, µM (doses to about 32.9 µM), most hits filed as activators; AID 485353, 2010; note: nearly all actives have a fitted effect of over 55% in size
Shiga toxin inh – A qHTS for Small Molecule Inhibitors of Shiga Toxin. Vero cells, Shiga toxin protein synthesis inhibition reporter. inhibition, % at 38.7 µM. actives 9.2% (n = 290,000). AID 2315, 2010; in the data active = inhibition mostly above about 28%, no sharp cut-off; inactive = mostly below about 43%
Cycloheximide cs – Cycloheximide Counterscreen for Small Molecule Inhibitors of Shiga Toxin. cell reporter, cycloheximide protein synthesis inhibition counterscreen. max response, %. actives 12% (n = 300,000); in the data active = max response mostly above about 13%, no sharp cut-off; inactive = mostly below about 14%; note: read at 38.3 µM for the half of the compounds with a filed dose
Each line names hits and unclear results; the compound was inactive in the other large screens. Hits are enriched below; roughly 12% of the tested compounds scored in any of these assays. Unless noted, calls come from the whole dose curve.

CSc1ccccc1OCc1cc(C(=O)NC(C)c2cnn(C)c2)no1 (centres undefined)	none
C/C(=N/NC(=O)c1ccc2c(c1)OCO2)c1cccc(NC(=O)C(C)(C)C)c1	none
O=C(CCc1c[nH]c2ccccc12)N1CCCC1	none
Cc1cc(=O)[nH]c(N/N=C/c2ccccc2Cl)n1	none
COc1ccc2c(c1)-c1nc(/N=C/c3cccc(OC)c3O)sc1CC2	none
Nc1nnc(CC(=O)N/N=C/c2ccc(-c3cccc(C(=O)O)c3)o2)s1	Shiga toxin inh 142, Cycloheximide cs 61
CCN(C(=O)COC(=O)c1cncc(Br)c1)C1CCS(=O)(=O)C1 (centres undefined)	none (no result: NS1 inh)
Nc1n[nH]c(N)c1N=Nc1ccc(F)cc1	Cycloheximide cs 33 (no result: NS1 inh)
COc1ccc(-n2nc(C(=O)NCC(=O)NCCCN3CCOCC3)c3ccccc3c2=O)cc1	none
CC1(C)CC(=O)c2sc(NS(C)(=O)=O)nc2C1	none (no result: SARS PLP yeast)
Nc1ccn(CC(=O)NCCNc2ccc([N+](=O)[O-])cn2)c(=O)n1	none (no result: NS1 inh, Shiga toxin inh, Cycloheximide cs)
COc1cccc(C(=O)NCCC2=CCCCC2)c1OC	Shiga toxin inh 108, Cycloheximide cs 33
COc1ccc2c(c1OC)C(=O)N(c1ccccc1)C2=O	Shiga toxin inh 47, Cycloheximide cs 39
COc1cccc(CNc2ccccc2O)c1OCc1ccccc1F	none (no result: NS1 inh)
COc1ccc(-c2cc(-c3ccc(OC)cc3)[nH]n2)cc1	Cycloheximide cs 35
COc1ccc(CNc2nc(-c3ccccc3)nn2C(=O)c2ccc([N+](=O)[O-])cc2)cc1	Shiga toxin inh 75, Cycloheximide cs 32
CNC(=S)NNC(=O)c1ccc(C(C)(C)C)cc1	Cycloheximide cs 17
COc1ccc2nc(NC(=O)c3cccc(-c4cc5ccccc5oc4=O)c3)sc2c1	Shiga toxin inh 43, Cycloheximide cs 34
Cc1nc2ccc(NC(=O)NCCCO)cc2s1	Shiga toxin inh 49, Cycloheximide cs 16
CN1CCN(/N=C/c2ccc(Cl)c(Cl)c2)CC1	Shiga toxin inh 84, Cycloheximide cs 38
COc1ccc(OCc2cc(C(=O)NC(C)Cc3cccnc3)no2)c(Cl)c1 (centres undefined)	Cycloheximide cs 27
Cc1nn(C(=O)c2ccc3c(c2)OCO3)c(N)c1-c1ccccc1	Shiga toxin inh 76.0, Cycloheximide cs 38.9
Cc1c(CC(=O)NCCC(C)C)c(=O)oc2cc3c(cc12)CCC(C)(C)O3	none
COc1ccc(Nc2nc(-c3sc(C)nc3C)cs2)cc1	Cycloheximide cs 13
CCC(C)NC(=O)C1CCN(S(=O)(=O)c2ccc(-n3cnnn3)cc2)CC1 (centres undefined)	none
CC1CCCC2(C1)NC(=S)N(c1ccccc1)N2 (centres undefined)	Cycloheximide cs 28.4
O=C(Cn1nc(-c2ccccc2)nc1-c1ccccc1)OC1CCCCC1	none
COc1cc(/C=C2/NC(=O)N(c3cccc(Cl)c3)C2=O)ccc1O	Shiga toxin inh 22.8
COc1cccc(/C=N/NC(=O)C(=O)NCc2ccco2)c1O	none
O=C(COc1ccccc1)NNC(=O)c1cc2ccccc2o1	none
CCOC(=O)c1csc(-c2ccc3c(c2)CCO3)n1	Shiga toxin inh 59, Cycloheximide cs 41
COc1ccc(/C=N/NC(=O)c2ccccc2NC(=O)c2ccco2)c(OC)c1	none
O=C(COC(=O)c1ccc2c(c1)OCO2)Nc1ccccc1OC(F)F	none (no result: NS1 inh, Shiga toxin inh, Cycloheximide cs)
CN(CC(=O)Nc1ccccc1Cl)C(=O)COC(=O)c1ccc(Cl)nc1	none (no result: NS1 inh, Shiga toxin inh, Cycloheximide cs)
O=C1COc2ccc(C(=O)COC(=O)c3ccco3)cc2N1	Shiga toxin inh 42, Cycloheximide cs 27
Cc1csc(NC(=O)c2ccc(S(C)(=O)=O)cc2)n1	Shiga toxin inh 72, Cycloheximide cs 40 (no result: NS1 inh)
CC(=O)Nc1cccc(Oc2ccc3c(c2)C(=O)NC3=O)c1	Cycloheximide cs 22 (no result: Shiga toxin inh)
CCCCCCn1cnc2c(oc3nc4c(cc32)CCCC4)c1=O	Cycloheximide cs 12
Cc1ccc2c(c1)CCCN2C(=O)CCc1nc2ccccc2c(=O)[nH]1	none (no result: NS1 inh, Shiga toxin inh, Cycloheximide cs)
COc1ccc(N/N=C/c2c(O)n(-c3cccc(C)c3)c(=O)[nH]c2=O)cc1	Cycloheximide cs 18.4
C/C(=N\NC(=O)c1ccc(C)cc1C)c1ccc2c(c1)OCO2	Shiga toxin inh 67, Cycloheximide cs 26
CN(C)c1ccc(-c2nc3cc(N)ccc3o2)cc1	Cycloheximide cs 13.5
COc1ccc(NC(=O)CN2C(=O)COc3ccccc32)cc1OC	none (no result: Shiga toxin inh)
COc1ccc(CC(=O)Nc2ccc(N3CCOCC3)cc2)cc1OC	none
CN1CCN(c2ccc(CNC(=O)c3ccco3)cc2)CC1	none
Cc1ccoc1C(=O)Nc1ccc(CC(=O)O)cc1	none
COC(=O)C1CCN(CC(=O)Nc2ccc(OC)c(Cl)c2)CC1	none (no result: NS1 inh)

Screening data deposited in PubChem by National Center for Advancing Translational Sciences (NCATS).
